Records with an inconclusive call do not appear. Values without a mark were called inactive. Activity calls are given as the source filed them. Calls come from the whole dose curve; as a rule, active = well fitted cell-killing curve with a large enough effect in the repeat runs; inconclusive = weak or mixed curves, or effect the other way; inactive = no such curve, though single readings can be large or run the other way.
Experiment: qHTS assay to identify small molecule antagonists of the vitamin D receptor (VDR) signaling pathway - cell viability counter screen (AID 743225); note: nearly all actives have a fitted effect of over 50% in size
Conditions: VDR-bla HEK293T viability, CellTiter-Glo luminescence, 16 h; series mostly up to 61 µM
Excerpt: U.S. Tox21 Program National Center for Advancing Translational Sciences [NCATS] NIH Chemical Genomics Center [NCGC] U.S. Environmental Protection Agency [EPA] National Institutes of Environmental Health Sciences [NIEHS] National Toxicology Program [NTP] U.S. Food and Drug Administration [FDA] Tox21 Assay Overview: The vitamin D receptor (VDR), a member of nuclear hormone receptor superfamily, plays a critical role in calcium homeostasis and bone metabolism. It is also involved in cell differentiation and growth, and thrombogenicity. To identify the compounds that inhibit VDR signaling, the VDR-UAS-bla HEK 293T cell line (Invitrogen, Carlsbad, CA, USA) containing a beta-lactamase reporter gene under the control of an upstream activator sequence (UAS) was used to screen the Tox21 10K compound library. The cytotoxicity of the Tox21 compound library against the VDR-bla cell line was tested in parallel by measuring the cell viability using CellTiter-Glo assay (Promega, Madison, WI) in the same wells.
Tox21 Assay Protocol Summary: VDR-bla cells were dispensed at 2,000 cells/5 uL of assay medium per well into black wall/clear-bottom 1536-well plates using a Multidrop Combi (Thermo Fisher Scientific, Waltham, MA) dispenser. After the assay plates were incubated at a 37C and 5% CO2 for 4 h, 23 nL of compounds dissolved in DMSO, positive controls or DMSO only was transferred to the assay plate by a Pintool station (Kalypsys, San Diego, CA), followed by addition of 1 uL of 1-alpha, 25-Dihydroxy Vitamin D3 (3 nM, final concentration in the wells) using a Bioraptr Flying Reagent Dispenser (FRD) workstation (Beckman Coulter, Indianapolis, IN). The plates were incubated at 37C and 5% CO2 for 16 h, and then 1 uL of LiveBLAzerTM B/G FRET substrate was added using a Bioraptr FRD. The plates were incubated at room temperature for 2 h and fluorescence intensity was measured by an Envision plate reader (PerkinElmer, Shelton, CT). For cell viability readout that measures cytotoxicity, 3 ul/well of CellTiter-Glo reagent was added into the assay plates using a Bioraptr FRD. After 30 min incubation at room temperature, the luminescence intensity in the plates was measured using a ViewLux plate reader (PerkinElmer).
For `C=C(C)C(=O)NCCC[N+](C)(C)C`, the outcome was “inactive”.
In the case of `O=[N+]([O-])c1ccc(CCO)cc1`, the outcome is reported as “inactive”.
In the case of `CC(C)(O)c1ccccc1`, the outcome is reported as “inactive”.
For `CCOC(=O)[C@H](CCc1ccccc1)N[C@@H](C)C(=O)N1CCC[C@H]1C(=O)O`, the outcome was “inactive”.
With `CCCc1ccc(N)cc1` the outcome was “inactive”.
With `Oc1ccc2c(c1)OC[C@@H](N1CCC(O)(c3ccc(F)cc3)CC1)[C@H]2O` the outcome was “inactive”.
For `CN(C)C(=O)C(CCN1CCC(O)(c2ccc(Cl)cc2)CC1)(c1ccccc1)c1ccccc1`, the outcome was “inactive”.
For `CCCCN(CCO)CCO`, the outcome was “inactive”.
With `O=C(O)/C=C/c1ccc(Cn2ccnc2)cc1` the outcome was “inactive”.
In the case of `OCc1ccccn1`, the outcome is reported as “inactive”.
In the case of `C=CCOCC(O)CS(=O)(=O)O` (stereo not given), the outcome is reported as “inactive”.
In the case of `O=C1CC2(CCCC2)CC(=O)N1`, the outcome is reported as “inactive”.
In the case of `CCC(C)(C)C1CCC(OC)CC1` (stereo not given), the outcome is reported as “inactive”.
In the case of `COC[C@H](c1ccc(C(F)(F)F)cc1)N1CCN(C2(C)CCN(C(=O)c3c(C)ncnc3C)CC2)C[C@H]1C`, the outcome is reported as “inactive”.
For `Cc1ccccc1C(=O)O`, the outcome was “inactive”.
In the case of `CO`, the outcome is reported as “inactive”.
With `CC(C)[C@H](N)C(=O)OCCOCn1cnc2c(=O)[nH]c(N)nc21` the outcome was “inactive”.
With `CC(=O)NC(Cc1ccccc1)C(=O)O` (stereo not given) the outcome was “inactive”.
For `CC(C=O)Cc1ccc(C(C)C)cc1` (stereo not given), the outcome was “inactive”.
In the case of `CC(O)CN(CCCN(C)C)CCCN(C)C` (stereo not given), the outcome is reported as “inactive”.
In the case of `COC(=O)[C@H]1[C@H]2C[C@@H]3c4[nH]c5cc(OC)ccc5c4CCN3C[C@H]2C[C@@H](OC(=O)COc2ccc(OC)cc2)[C@@H]1OC`, the outcome is reported as “inactive”.
For `C#CC(O)CCCCC` (stereo not given), the outcome was “inactive”.
With `c1ccc(SCCSc2ccccc2)cc1` the outcome was “inactive”.
For `Cc1nccn1CC1CCc2c(c3ccccc3n2C)C1=O` (stereo not given), the outcome was “inactive”.
With `COCCOC(=O)CC#N` the outcome was “inactive”.
For `COc1ccc2cc(C=O)ccc2c1`, the outcome was “inactive”.
For `COC(=O)CCCCCCCCC(=O)OC`, the outcome was “inactive”.
With `N[C@@H](CS)C(=O)O` the outcome was “inactive”.
With `CC(C)=CCC/C(C)=C/C(=O)O` the outcome was “inactive”.
In the case of `COc1cc(C)cc(O)c1`, the outcome is reported as “inactive”.
Molecule `NC(=S)Nc1cccc2ccccc12` has a viability change, negative = cytotoxic of -0.0846% [at 6.95 µM].
For `CN1[C@@H]2CC[C@H]1CC(NC(=O)n1c(=O)[nH]c3ccccc31)C2` (stereo not given in full), the outcome was “inactive”.
In the case of `O=C(O)c1ccc[n+]([O-])c1`, the outcome is reported as “inactive”.
For `NC(=O)CCCCC1CCSS1` (stereo not given), the outcome was “inactive”.
With `O=C(O)Cc1cc(I)c(Oc2cc(I)c(O)c(I)c2)c(I)c1` the outcome was “inactive”.
`NCC[C@H](O)C(=O)N[C@@H]1C[C@H](N)[C@@H](O[C@H]2O[C@H](CN)[C@@H](O)[C@H](O)[C@H]2O)[C@H](O)[C@H]1O[C@H]1O[C@H](CO)[C@@H](O)[C@H](N)[C@H]1O` gave a viability change, negative = cytotoxic of 0.0036% [at 0.628 µM].
With `NCCNC(=O)c1ccc(Cl)cn1` the outcome was “inactive”.
For `OC/C=C/c1ccccc1`, the outcome was “inactive”.
In the case of `CC(=O)c1ccc(C)cc1`, the outcome is reported as “inactive”.
For `Cc1cc(C)cc(OCC2CNC(=O)O2)c1` (stereo not given), the outcome was “inactive”.

Reference: PubChem BioAssay (Tox21)
% is set by controls: 0 for no effect and ±100 for the full control effect.
